Measured values reported in PubChem BioAssay.
The source made the active and inactive calls.

How the values were obtained:
[1] = small molecules captured by biotinylated probe aFSTL3 – biochemical, small-molecule microarray, fluorescence 635/667, stem cell growth factor project, primary screen (AID 1064); conditions: higher = more signal;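 note: measures binding of the biotinylated anti-FSTL3 antibody to printed compounds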
[2] = binders from COS7 lysate, DM2A8 probe, primary screen, torsin A project, cell lysate, small-molecule microarray, fluorescence 635/667 (AID 1065); conditions: higher = more signal, COS7 lysate expressing mutant human TOR1A
[3] = small molecules captured by biotinylated probe aFGF2 – biochemical, small-molecule microarray, fluorescence 635/667, stem cell growth factor project, primary screen (AID 1067); conditions: higher = more signal;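 note: measures binding of biotinylated aFGF2 protein to printed compounds on slides; z-score merges feature fluorescence and signal-to-noise across triplicate slides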
[4] = small molecules captured by biotinylated probe aFGF10 – biochemical, small-molecule microarray, fluorescence 635/667, stem cell growth factor project, primary screen (AID 1071); conditions: higher = more signal;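 note: score merges 667 nm spot intensity and signal to noise from triplicate slides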
[5] = biological target: Neurogenic locus notch homolog protein 2 (Homo sapiens) (UniProt Q04721); assay: small molecules binding Notch2 protein – biochemical, small-molecule microarray, 635 nm fluorescence, stem cell growth factors, primary screen (AID 1073); conditions: higher = more signal
Sequence of Neurogenic locus notch homolog protein 2 (Homo sapiens) (Q04721 whole entry, looked up, canonical isoform): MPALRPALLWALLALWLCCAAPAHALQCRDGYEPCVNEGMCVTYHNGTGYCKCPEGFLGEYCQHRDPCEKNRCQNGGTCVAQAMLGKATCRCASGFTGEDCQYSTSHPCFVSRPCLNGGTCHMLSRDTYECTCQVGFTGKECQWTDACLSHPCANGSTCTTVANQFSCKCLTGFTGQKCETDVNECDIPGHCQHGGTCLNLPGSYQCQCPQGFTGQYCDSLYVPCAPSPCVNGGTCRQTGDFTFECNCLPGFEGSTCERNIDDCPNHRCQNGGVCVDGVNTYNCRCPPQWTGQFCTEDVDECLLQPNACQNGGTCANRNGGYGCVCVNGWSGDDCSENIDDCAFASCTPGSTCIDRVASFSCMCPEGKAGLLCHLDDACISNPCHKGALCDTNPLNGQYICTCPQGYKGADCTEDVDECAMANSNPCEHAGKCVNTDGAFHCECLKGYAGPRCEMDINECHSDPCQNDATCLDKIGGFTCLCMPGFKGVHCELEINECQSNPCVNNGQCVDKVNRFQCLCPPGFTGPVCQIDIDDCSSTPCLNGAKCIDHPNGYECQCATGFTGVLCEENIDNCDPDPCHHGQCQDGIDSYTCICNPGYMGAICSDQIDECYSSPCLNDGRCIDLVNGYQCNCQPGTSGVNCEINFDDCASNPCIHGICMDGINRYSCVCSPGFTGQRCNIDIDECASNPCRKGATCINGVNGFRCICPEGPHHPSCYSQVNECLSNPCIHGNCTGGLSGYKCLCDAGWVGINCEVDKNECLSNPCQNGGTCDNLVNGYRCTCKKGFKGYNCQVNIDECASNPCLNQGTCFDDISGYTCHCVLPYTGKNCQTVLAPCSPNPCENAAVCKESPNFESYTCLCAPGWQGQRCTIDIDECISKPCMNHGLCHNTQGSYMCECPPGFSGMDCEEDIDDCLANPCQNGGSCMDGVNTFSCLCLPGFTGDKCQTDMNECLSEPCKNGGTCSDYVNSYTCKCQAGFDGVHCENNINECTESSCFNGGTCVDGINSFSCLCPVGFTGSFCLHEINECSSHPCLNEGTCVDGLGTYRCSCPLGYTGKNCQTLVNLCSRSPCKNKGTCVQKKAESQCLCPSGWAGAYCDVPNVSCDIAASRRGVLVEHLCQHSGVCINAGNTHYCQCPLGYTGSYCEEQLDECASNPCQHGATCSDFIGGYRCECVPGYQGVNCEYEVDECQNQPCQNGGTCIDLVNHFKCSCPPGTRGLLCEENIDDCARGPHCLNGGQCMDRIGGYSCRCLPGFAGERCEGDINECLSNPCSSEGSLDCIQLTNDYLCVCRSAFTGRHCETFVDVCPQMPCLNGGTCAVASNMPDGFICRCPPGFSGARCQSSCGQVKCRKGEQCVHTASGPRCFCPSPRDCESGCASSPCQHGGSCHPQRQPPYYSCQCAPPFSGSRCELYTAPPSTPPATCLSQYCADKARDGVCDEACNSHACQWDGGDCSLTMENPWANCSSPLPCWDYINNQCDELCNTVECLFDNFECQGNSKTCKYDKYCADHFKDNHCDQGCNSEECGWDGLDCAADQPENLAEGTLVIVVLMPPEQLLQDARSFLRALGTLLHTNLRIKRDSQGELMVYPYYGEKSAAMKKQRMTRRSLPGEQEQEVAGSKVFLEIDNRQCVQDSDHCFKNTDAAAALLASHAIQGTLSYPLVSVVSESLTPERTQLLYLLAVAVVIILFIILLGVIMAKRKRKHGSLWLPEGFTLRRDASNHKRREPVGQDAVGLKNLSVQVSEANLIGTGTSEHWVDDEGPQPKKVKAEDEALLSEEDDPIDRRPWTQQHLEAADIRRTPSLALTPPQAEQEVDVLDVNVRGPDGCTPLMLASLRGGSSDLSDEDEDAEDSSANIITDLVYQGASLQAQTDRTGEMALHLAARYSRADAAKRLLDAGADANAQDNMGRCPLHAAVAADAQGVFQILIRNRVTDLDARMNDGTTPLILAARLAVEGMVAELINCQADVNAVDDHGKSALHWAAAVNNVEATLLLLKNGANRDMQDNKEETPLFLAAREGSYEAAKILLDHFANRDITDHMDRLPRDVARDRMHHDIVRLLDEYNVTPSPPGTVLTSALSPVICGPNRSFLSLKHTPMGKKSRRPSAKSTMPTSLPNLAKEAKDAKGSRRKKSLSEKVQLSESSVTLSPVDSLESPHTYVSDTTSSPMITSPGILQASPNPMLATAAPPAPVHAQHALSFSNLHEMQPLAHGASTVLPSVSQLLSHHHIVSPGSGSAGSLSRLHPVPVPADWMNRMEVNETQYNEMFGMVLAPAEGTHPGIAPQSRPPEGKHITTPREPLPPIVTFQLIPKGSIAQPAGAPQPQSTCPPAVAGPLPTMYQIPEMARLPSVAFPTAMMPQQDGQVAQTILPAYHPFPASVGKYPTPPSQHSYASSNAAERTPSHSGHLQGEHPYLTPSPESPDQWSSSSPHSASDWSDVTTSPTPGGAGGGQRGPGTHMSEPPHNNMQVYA

[6] = biological target: Pro-neuregulin-1, membrane-bound isoform (Homo sapiens) (UniProt Q02297); assay: small molecules binding neuregulin-1 protein – biochemical, small-molecule microarray, fluorescence 635/667, psychiatric disease protein project, primary screen (AID 1075); conditions: NRG1 binding, 635 nm fluorescence, higher = more signal;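 note: score combines 667 nm spot fluorescence with signal to noise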
Sequence of Pro-neuregulin-1, membrane-bound isoform (Homo sapiens) (Q02297 whole entry, looked up, the tested form may be a part, canonical isoform): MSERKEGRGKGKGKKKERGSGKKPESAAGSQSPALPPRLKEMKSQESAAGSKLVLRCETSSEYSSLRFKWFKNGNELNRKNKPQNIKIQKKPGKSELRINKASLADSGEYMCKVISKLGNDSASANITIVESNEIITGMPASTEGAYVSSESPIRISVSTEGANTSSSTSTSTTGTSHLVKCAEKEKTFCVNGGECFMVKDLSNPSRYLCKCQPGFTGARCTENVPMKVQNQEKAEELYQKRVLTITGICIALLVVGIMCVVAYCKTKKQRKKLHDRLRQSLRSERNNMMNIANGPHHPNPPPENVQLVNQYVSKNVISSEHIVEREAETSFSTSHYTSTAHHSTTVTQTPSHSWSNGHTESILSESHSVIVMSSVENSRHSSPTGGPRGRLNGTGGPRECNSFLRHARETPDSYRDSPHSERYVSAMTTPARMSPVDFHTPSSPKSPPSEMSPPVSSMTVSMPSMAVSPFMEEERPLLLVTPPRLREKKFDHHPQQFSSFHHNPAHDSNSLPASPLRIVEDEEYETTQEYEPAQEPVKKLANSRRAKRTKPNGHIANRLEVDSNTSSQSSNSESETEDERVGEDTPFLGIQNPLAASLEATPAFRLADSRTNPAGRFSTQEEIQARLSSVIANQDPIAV

[7] = tested on: Neuregulin-1 EGF-like domain; assay: small molecules binding NRG1 EGF domain – biochemical, small-molecule microarray, 635 nm fluorescence, primary screen (AID 1081); conditions: higher = more signal;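 note: binding of the protein to compounds printed on small-molecule microarray slides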
[8] = FRG1 expression reporter modulators in myotubes – cell-based, C2C12 myotubes, firefly/Renilla luciferase, luminescence, FRG1 inhibition for FSHD, primary screen (AID 1084); conditions: FRG1 promoter luciferase, higher = more signal, called active from +8 up or from −8 down
[9] = small molecules captured by biotinylated probe aFST – biochemical, small-molecule microarray, fluorescence 635/667, stem cell growth factor project, primary screen (AID 1086); conditions: higher = more signal;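 note: score merges 667 nm fluorescence with signal-to-noise of each printed compound spot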
[10] = binders of probe aHhip on microarray, primary screen, stem cell growth factor project, biochemical, small-molecule microarray, fluorescence 635/667 (AID 1087); conditions: higher = more signal;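 note: score merges spot fluorescence at 667nm with spot signal to noise ratio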

Row | Structure (SMILES) | composite z-score [1] | composite z-score [2] | composite z-score [3] | composite z-score [4] | composite z-score [5] | composite z-score [6] | composite z-score [7] | z-score [8] | composite z-score [9] | composite z-score [10]
1 | COc1cc2c(cc1O)C(c1ccc(CN3CCCC3)cc1)N(Cc1cc3c(cc1Br)OCO3)CC2 (stereo not given) | -0.373 | -0.311 | -0.0351 | 0.183 | 0.963 | 0.729 | 0.784 | 0.0296 (inactive) | 0.296 | -0.201
2 | COC(=O)[C@]1(CCS(=O)(=O)c2ccccc2)N=C(c2ccc(OCCCO)cc2)O[C@@H]1c1ccccc1N=[N+]=[N-] | 0.48 | 0.619 | 0.136 | 0.898 | 1.53 | 1.79 | 1.37 | 1.89 (inactive) | 1.15 | 0.0102
3 | [N-]=[N+]=Nc1ccccc1[C@@H]1OC(c2ccc(OCCCO)cc2)=N[C@]1(Cc1ccccc1)C(=O)N1CCCCC1 | 0.0153 | 1 | 0.122 | 0.9 | 1.39 | 1.37 | 1.28 | -2.33 (inactive) | 1.46 | 0.249
4 | CCCC#C[Si](O[C@H](CC)c1cn([C@H](C)c2ccccc2)nn1)(C(C)C)C(C)C | -0.4 | 1.31 | -0.0407 | 0.468 | 0.97 | 0.0607 | 0.181 | 0.337 (inactive) | 0.593 | -0.407
5 | COc1cc(C(O)C2C=CC3C(=O)N(C)C(=O)C3N2Nc2ccccc2)cc(OC)c1OC (stereo not given) | 1.3 | 0.723 | 0.341 | 0.602 | 1.25 | 1.83 | 1.35 | -0.818 (inactive) | 1.53 | 0.592
6 | Cc1ccccc1C(O)C1C=CC2C(=O)NC(=O)C2N1Nc1ccccn1 (stereo not given) | 0.888 | 0.127 | -0.129 | 0.0133 | 0.135 | 0.401 | -0.0441 | 1.08 (inactive) | -0.0817 | -0.134
7 | CC(C)C(O)C1C=CC2C(=O)N(c3ccccc3)C(=O)C2N1Nc1ccccc1 (stereo not given) | -0.393 | 0.466 | 0.0293 | 0.79 | 1.49 | 1.24 | 1.39 | 0.33 (inactive) | 1.53 | 0.158
8 | CCCCCCc1nc(Cc2cc(OC)c(OC)c(OC)c2)cc2c1[Si](C(C)C)(C(C)C)OC2 | -0.288 | -0.117 | -0.0909 | 0.0277 | -0.196 | -0.184 | -0.434 | 1.06 (inactive) | -0.0763 | -0.0427
9 | COCCOC(=O)N1C(=O)[C@@]2(c3cc(C#CC4(O)CCCCCC4)ccc31)[C@H](C(=O)N1CCc3cc(OC)c(OC)cc3C1)[C@H]1C(=O)O[C@H](c3ccccc3)[C@H](c3ccccc3)N1[C@@H]2c1ccc(OCCO)cc1 | -0.409 | 0.502 | 0.0088 | 0.467 | 1.24 | 0.675 | 1.18 | 1 (inactive) | 0.198 | -0.0994
10 | CC(=O)N1CC2(CC2)CC1c1ccccc1 (stereo not given) | 0.392 | 1.04 | -0.14 | 0.242 | 0.437 | 0.163 | 0.413 | 2.2 (inactive) | 0.661 | 0.533
11 | CC1CC/C=C\[C@H]2OC34C=CCN(C(C)(C)C)C(=O)[C@H]3N(CCCCCO)C(=O)[C@@H]4C2C(=O)O1 (stereo not given in full) | -0.108 | -0.688 | -0.172 | -0.817 | -1.57 | 0.299 | 0.479 | -0.0661 (inactive) | -0.581 | -0.261
12 | COC(=O)[C@@]1(Cc2ccc(OC)cc2)[C@H]2c3cc(C(=O)N(C)C)n(Cc4ccc(OC(F)(F)F)cc4)c3C[C@H]2CN1C(=O)c1ccccc1 | 0.363 | -0.468 | -0.121 | -0.0332 | 1.58 | 1.39 | 1.44 | 2.88 (inactive) | 0.575 | 0.276
13 | O=C1C2C=CC(C(O)C3CC=CCC3)N(Nc3ccccc3)C2C(=O)N1c1ccccc1 (stereo not given) | 0.877 | -0.129 | 0.122 | 0.397 | 1.61 | 1.3 | 1.28 | -1.16 (inactive) | 1.89 | -0.323
14 | COc1ccc(C#Cc2ccc3c(c2)[C@]2(C(=O)N3)[C@H](c3ccc(O)cc3)N3[C@H](c4ccccc4)[C@H](c4ccccc4)OC(=O)[C@H]3[C@@H]2C(=O)Nc2nc3ccccc3s2)cc1 | -0.552 | -0.133 | -0.0242 | 0.534 | 1.6 | 1.69 | 1.36 | 1.33 (inactive) | 1.01 | 0.113
15 | CCC1=C2CN(Cc3ccccc3)[C@@H](C(=O)Cc3ccccc3)C2C=CCC1 (stereo not given in full) | -0.317 | -0.756 | -0.0909 | 0.083 | -0.227 | 0.271 | 0.441 | -1.02 (inactive) | 0.0633 | -0.0994
16 | CN(C)C(=O)[C@@]1(Cc2ccccc2CN=[N+]=[N-])N=C(c2ccc(OCCCO)cc2)O[C@H]1c1ccccc1N=[N+]=[N-] | 0.388 | 0.021 | 0.0362 | 1.2 | 1.55 | 1.88 | 1.25 | -1.34 (inactive) | 1.44 | 0.0071
17 | COc1ccc(CCNC(=O)[C@@]2(c3ccc([N+](=O)[O-])cc3)CC(=O)N(C3CCCCC3)[C@@H]2c2ccc(CO)cc2)cc1 | 0.376 | 0.409 | 0.0598 | 0.325 | 0.58 | 1.54 | 1.23 | -0.517 (inactive) | 0.602 | 0.177

Row | Structure (SMILES) | composite z-score [1] | composite z-score [2] | composite z-score [3] | composite z-score [4] | composite z-score [5] | composite z-score [6] | composite z-score [7] | z-score [8] | composite z-score [9] | composite z-score [10]
18 | CCCC=C(CCC)[C@@H](NS(=O)(=O)CC12CCC(CC1=O)C2(C)C)c1ccc(C(=O)OC)cc1 (stereo not given in full) | -0.126 | 0.645 | 0.291 | 0.375 | 0.621 | 0.128 | 1.09 | 2.86 (inactive) | 0.974 | 0.274
19 | COc1cc(OC)c(C(O)C2C=CC3C(=O)N(Cc4ccccc4)C(=O)C3N2n2cnnc2)cc1Br (stereo not given) | -0.245 | 2.19 | -0.0131 | 0.919 | 0.36 | 1.32 | 1.12 | 0.569 (inactive) | 1.35 | -0.0645
20 | CC(C)C(CO)N1C(=O)[C@@H]2C3C(=O)OCCC/C=C\[C@H]3OC23C=CCN(Cn2nnc4ccccc42)C(=O)[C@@H]13 (stereo not given in full) | 0.314 | -0.665 | -0.148 | -0.323 | -0.72 | 1.88 | 0.476 | 0.0182 (inactive) | 0.013 | -0.306
21 | CCOC(=O)C[C@H]1[C@H](OC(=O)c2ccc(C(=O)c3ccccc3)cc2)[C@@H](NC(=O)CC(C)C)c2cc(OCCCO)ccc2N1C(=O)c1ccccc1 | -0.399 | 0.275 | -0.0266 | 0.542 | 1.2 | 0.807 | 0.996 | -0.16 (inactive) | 0.766 | 0.0129
22 | NCCCCCNC(=O)[C@@H]1C[C@@H]2C(=O)N[C@@H](CCCCN)C(=O)N2[C@@H]1c1ccc(O)cc1 | 0.266 | 0.726 | -0.0213 | 0.491 | 1.39 | 2.02 | 1.29 | 1.08 (inactive) | 0.865 | 0.23
23 | C=CC[C@H](OC(=O)Nc1ccc(SC)cc1)c1ccc(O)c2ccccc12 | 0.0792 | 0.104 | 0.0536 | 0.254 | 1.3 | 1.75 | 1.33 | 7.23 (inactive) | 0.385 | 0.176
24 | CCCCC(O)C1C=CC2C(=O)N(C)C(=O)C2N1N(c1ccccc1)c1ccccc1 (stereo not given) | 0.555 | 1.3 | 0.0748 | 0.0636 | 1.14 | 1.25 | 0.999 | 0.667 (inactive) | 0.701 | 0.0497
25 | NC(=O)NCC#Cc1ccc2c(c1)[C@]1(C(=O)N2)[C@H](c2ccccc2OCCO)N2[C@H](c3ccccc3)[C@H](c3ccccc3)OC(=O)[C@H]2[C@@H]1C(=O)O | 0.129 | 0.443 | -0.0383 | -0.0167 | -0.243 | 1.11 | -0.0034 | 0.233 (inactive) | -0.362 | -0.438
26 | C=CCNC(=O)[C@H]1[C@@H]2C(=O)O[C@@H](c3ccccc3)[C@@H](c3ccccc3)N2[C@@H](c2ccccc2OCCO)[C@]12C(=O)N(C(=O)OCCOC)c1ccc(C#CC3(O)CCCCCC3)cc12 | -0.192 | 0.281 | 0.0376 | 0.434 | 0.776 | 1.04 | 1.2 | -2.54 (inactive) | 0.339 | 0.0176
27 | CC[C@@H]1C=C(C(=O)O)[C@H](c2ccc(C#N)cc2)N1S(=O)(=O)c1ccc(C)cc1 | 0.6 | 2.35 | 0.0865 | 1.09 | 0.905 | 1.25 | 1.3 | 0.281 (inactive) | 0.145 | -0.134
28 | COC(=O)[C@@]1(Cc2ccccc2)[C@H]2c3cc(C(=O)N4CCCC4)n(CCc4ccccn4)c3C[C@H]2CN1C(=O)c1ccccc1 | 0.223 | 0.487 | -0.177 | 0.283 | 1.33 | 2.09 | 1.35 | 2.95 (inactive) | 1.18 | 0.503
29 | CC(C)(C)OC(=O)CC[C@@]1(C(=O)NCC(O)CO)N=C(c2ccc(OCCCO)cc2)O[C@@H]1c1ccccc1CN=[N+]=[N-] (stereo not given in full) | 0.316 | 1.86 | -0.0249 | 0.426 | 1.49 | 1.01 | 1.48 | 3.3 (inactive) | 0.544 | -0.0994
30 | CCCC[C@@H](O)C1=C(COC)C[C@H]2C(=O)N(C)C(=O)[C@H]2[C@H]1CO | -0.439 | 0.131 | -0.176 | 0.466 | -0.02 | -0.321 | -0.282 | -1.21 (inactive) | 0.0794 | -0.16
31 | C=CCNC(=O)[C@@H]1[C@H]2C(=O)O[C@H](c3ccccc3)[C@H](c3ccccc3)N2[C@H](c2ccc(O)cc2)[C@@]12C(=O)N(C(=O)OCCOC)c1ccc(C#CC3=CCCCC3)cc12 | -0.254 | 0.467 | -0.021 | 0.512 | 0.761 | 1 | 1.17 | 0.816 (inactive) | 0.668 | 0.951
32 | O=C(NCCN1CCOCC1)[C@@H]1c2ccccc2C(=O)N(C2Cc3ccccc3C2)[C@H]1c1ccc(CO)cc1 | 0.704 | 0.0352 | -0.163 | -0.465 | -0.168 | 0.855 | 1.25 | -1.39 (inactive) | -0.768 | -0.173
33 | CCN(CC)c1ccc(N2CC=CC34O[C@@H]5/C=C\CCCOC(=O)C5[C@H]3C(=O)N(C(C)CO)[C@@H]4C2=O)cc1 (stereo not given in full) | -0.136 | -0.207 | -0.175 | -0.136 | -0.0693 | 1.87 | 1.31 | -0.768 (inactive) | -0.285 | -0.236
